Experimental data: PubChem BioAssay (Tox21)
Results filed as inconclusive are left out. Calls of active or inactive are those of the source. Unless noted, calls come from the whole dose curve; as a rule, active = well fitted curve in the direction sought with a large enough effect in the repeat runs; inconclusive = weak or mixed curves; inactive = no such curve, though single readings can be large; an effect the other way counts as inactive or inconclusive.

Assays:
[1] = qHTS assay for small molecules that induce genotoxicity in human embryonic kidney cells expressing luciferase-tagged ATAD5 (AID 651632); note: nearly all actives have a fitted effect of over 15% in size; note: potency is the fitted concentration of half-maximal effect
How it was run: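 Genotoxicity read-out via ATAD5-luciferase: HEK293T cells, 16 hr compound incubation at 37C, Amplite detection.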

[2] = qHTS assay for small molecule agonists of the p53 signaling pathway - cell viability (AID 651633; calls by dose curve;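 note: p53RE-bla HCT reporter cells with a stable beta-lactamase p53 reporter; series mostly up to about 83 µM; nearly all actives have a fitted effect of over 30% in size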)
How it was run: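 Viability counter-read: CellTiter-Glo luminescence (30 min, room temperature) in the same p53RE-bla plates. These plates had been exposed to compounds for 16 h at 37 C.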

[3] = qHTS assay for small molecules that induce genotoxicity in human embryonic kidney cells expressing luciferase-tagged ATAD5 - cell viability (AID 651634; calls by dose curve; note: nearly all actives have a fitted effect of over 25% in size)
How it was run: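 Live-cell protease activity (CellTiter-Fluor, fluorescence) indicates viability. HEK293T cells with luciferase-tagged ATAD5; 15.5 hr compound treatment at 37C.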

[4] = qHTS assay for small molecule disruptors of the mitochondrial membrane potential - cell viability (AID 720634; calls by dose curve;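 note: human HepG2 liver cancer cells; series mostly up to about 83 µM; nearly all actives have a fitted effect of over 20% in size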)
How it was run: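 Human hepatoma HepG2 cells were treated for 1 hr with test chemicals, then given m-MPI dye and CellTiter-Glo. Cell viability reflects luminescence proportional to cellular ATP.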

[5] = qHTS assay to test for compound auto fluorescence at 590 nm (red) in HepG2 cells (AID 720674)
How it was run: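 We screened compounds on adherent HepG2 cells, incubating them for an hour at 37 C in 5% CO2 before reading emission at 590 nm under 540 nm excitation; values reflect equivalence to Rose Bengal sodium fluorescence.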

[6] = qHTS assay to test for compound auto fluorescence at 535 nm (green) in HepG2 cells (AID 720675)
[7] = qHTS assay to test for compound auto fluorescence at 460 nm (blue) in HEK293 cells (AID 720678)
How it was run: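 Cells were seeded and left to adhere for 4-5 hr at 37C. Compounds were then pin-transferred. After an overnight incubation at 37C under 5% CO2, intrinsic fluorescence at 405/460 nm was measured and referenced to triamterene.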

[8] = qHTS assay to test for compound auto fluorescence at 590 nm (red) in HEK293 cells (AID 720679)
How it was run: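 Each well held 2,000 HEK293 cells in medium containing 10% dialyzed FBS. Following 4-5 hr attachment at 37C, 23 nL test compound or DMSO was added; plates sat overnight, and red fluorescence (540/590nm) was recorded.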

[9] = qHTS assay to test for compound auto fluorescence at 535 nm (green) in HEK293 cells (AID 720680)
[10] = qHTS assay to test for compound auto fluorescence at 460 nm (blue) in HEK293 cell free culture (AID 720681)
How it was run: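 Blue fluorescence (Ex 405/Em 460 nm, triamterene-equivalent) was read immediately after pin transfer of compound or DMSO into medium (DMEM, 10% FBS) without cells.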

[11] = qHTS assay to test for compound auto fluorescence at 535 nm (green) in HEK293 cell free culture (AID 720682)
How it was run: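 Each library compound, or DMSO control, is added by pintool to medium alone, comprising DMEM and 10% FBS. Emission at 535 nm following 485 nm excitation is quantified against fluorescein.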

[12] = qHTS assay to test for compound auto fluorescence at 590 nm (red) in HEK293 cell free culture (AID 720683)
How it was run: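 Red-channel autofluorescence of compounds in culture medium (DMEM, 10% FBS), no cells, measured at 540/590 nm. Rose Bengal sodium is the reference fluorophore for equivalence.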

[13] = qHTS assay to test for compound auto fluorescence at 590 nm (red) in HepG2 cell free culture (AID 720684)
How it was run: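 Steps: dispense MEM/10% FBS medium, no cells; pin compound or DMSO vehicle; read red channel, Ex/Em 540/590 nm. Output given as Rose Bengal sodium equivalents.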

[14] = qHTS assay to test for compound auto fluorescence at 460 nm (blue) in HepG2 cell free culture (AID 720685)
How it was run: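 Compound (23 nL) or DMSO pinned into cell-free MEM with 10% FBS; blue fluorescence read at 405/460 nm excitation/emission, expressed as auto-fluorescence equivalency to triamterene.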

[15] = qHTS assay to test for compound auto fluorescence at 535 nm (green) in HepG2 cell free culture (AID 720686)
[16] = qHTS assay to test for compound auto fluorescence at 460 nm (blue) in HepG2 cells (AID 720687)
How it was run: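 Blue-channel autofluorescence (Ex/Em 405/460 nm, triamterene-equivalent) was measured after 1 hr compound exposure at 37 C, 5% CO2. Cells were HepG2, plated overnight at 37 C in MEM plus 10% FBS.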

[17] = biological target: Glucocorticoid receptor (Homo sapiens) (UniProt P04150); assay: qHTS assay to identify small molecule antagonists of the glucocorticoid receptor (GR) signaling pathway (AID 720692; active = well fitted inhibition curve with a large enough effect in the signal ratio in the repeat runs, not every such curve was filed as active; the % refers to the signal ratio)
How it was run: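 Fluorescence from cleaved LiveBLAzer B/G FRET substrate reports GRE-driven beta-lactamase in HeLa cells; compounds are tested against 5 nM dexamethasone (final) over 18 h at 37 C, substrate incubation 2 h at room temperature.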

[18] = qHTS assay for small molecule disruptors of the mitochondrial membrane potential (AID 720635); note: potency is the fitted concentration of half-maximal effect
How it was run: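 Mitochondrial membrane potential tracked with Mito-MPS dye, red aggregates (ex 540/em 590 nm) against green monomers (ex 490/em 535 nm). Compound treatment 1 hr at 37C, dye 30 min in HepG2.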

[19] = biological target: Glucocorticoid receptor (Homo sapiens) (UniProt P04150); assay: qHTS assay to identify small molecule agonists of the glucocorticoid receptor (GR) signaling pathway (AID 720691; active = well fitted activation curve with a large enough effect in the signal ratio in the repeat runs, not every such curve was filed as active; the % refers to the signal ratio)
How it was run: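 Beta-lactamase reporter activity, read as fluorescence intensity, was measured in GR-bla HeLa cells exposed to compounds for 18 h at 37 C and then loaded with LiveBLAzer B/G FRET substrate for 2 h at room temperature.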
% is set by controls: 0 for no effect and ±100 for the full control effect.

Chain of Glucocorticoid receptor (Homo sapiens) (P04150 whole entry, looked up): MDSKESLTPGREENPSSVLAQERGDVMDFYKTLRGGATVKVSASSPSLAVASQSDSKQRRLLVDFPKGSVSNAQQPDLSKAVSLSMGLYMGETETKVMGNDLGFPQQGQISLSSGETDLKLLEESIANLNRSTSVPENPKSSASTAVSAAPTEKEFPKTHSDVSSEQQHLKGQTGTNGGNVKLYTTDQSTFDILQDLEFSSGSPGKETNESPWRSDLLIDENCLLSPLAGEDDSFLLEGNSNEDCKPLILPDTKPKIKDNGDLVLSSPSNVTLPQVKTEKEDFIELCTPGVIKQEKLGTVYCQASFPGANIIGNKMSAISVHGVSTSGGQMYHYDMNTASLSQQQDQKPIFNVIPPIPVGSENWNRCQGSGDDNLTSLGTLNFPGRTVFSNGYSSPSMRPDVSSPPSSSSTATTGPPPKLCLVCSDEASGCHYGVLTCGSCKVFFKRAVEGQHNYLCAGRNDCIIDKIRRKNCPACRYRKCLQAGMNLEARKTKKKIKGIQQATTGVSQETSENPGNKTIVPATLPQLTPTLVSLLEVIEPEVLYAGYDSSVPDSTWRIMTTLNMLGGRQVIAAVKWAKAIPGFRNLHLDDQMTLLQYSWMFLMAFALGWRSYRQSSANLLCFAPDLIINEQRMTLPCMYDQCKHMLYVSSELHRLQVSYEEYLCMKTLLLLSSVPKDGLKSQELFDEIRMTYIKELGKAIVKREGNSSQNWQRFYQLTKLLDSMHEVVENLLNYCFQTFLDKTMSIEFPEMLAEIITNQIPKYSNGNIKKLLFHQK

CC/C=C\CCO
inactive: Potency [1] | Potency [2] | Potency [3] | Potency [4] | outcome [5] | outcome [6] | Potency [7] | outcome [8] | outcome [9] | Potency [10] | outcome [11] | outcome [12] | outcome [13] | outcome [14] | outcome [15] | outcome [16] | Potency [17]

N#C[C@@H]1CC(F)(F)CN1C(=O)CNC1CC2CCC(C1)N2c1ncccn1 (stereo partly drawn)
inactive: Potency [1] | Potency [2] | Potency [3] | Potency [4] | outcome [5] | outcome [6] | Potency [7] | outcome [8] | outcome [9] | Potency [10] | outcome [11] | outcome [12] | outcome [13] | outcome [14] | outcome [15] | outcome [16]

O=C(N[C@@H](Cc1ccccc1)[C@@H](O)C(=O)N1C[C@@H](O)[C@@H](O)C1)c1cc2cc(Cl)ccc2[nH]1
inactive: Potency [1] | Potency [2] | Potency [3] | Potency [4] | outcome [5] | outcome [6] | outcome [8] | outcome [9] | Potency [10] | outcome [11] | outcome [12] | outcome [13] | outcome [14] | outcome [15] | outcome [16]

NC(=O)c1ccccc1
inactive: Potency [1] | Potency [2] | Potency [3] | Potency [4] | Potency [18] | outcome [5] | outcome [6] | outcome [8] | outcome [9] | Potency [10] | outcome [11] | outcome [12] | outcome [13] | outcome [14] | outcome [15] | outcome [16] | Potency [19]

CC(=O)c1ccc(Cl)c(Cl)c1Cl
inactive: Potency [1] | Potency [2] | Potency [3] | Potency [4] | outcome [5] | outcome [6] | Potency [7] | outcome [8] | outcome [9] | Potency [10] | outcome [11] | outcome [12] | outcome [13] | outcome [15] | outcome [16]

CC(COc1ccccc1)NC(C)C(O)c1ccc(O)cc1 (stereo not drawn)
inactive: Potency [1] | Potency [2] | Potency [3] | Potency [4] | Potency [18] | fluorescence, relative to Rose Bengal [5] -0.283% [at 18.6 µM] | fluorescence, % of fluorescein control [6] -0.086% [at 18.6 µM] | fluorescence, % of triamterene [7] -0.0294% [at 18.6 µM] | fluorescence, % of fluorescent control [8] -0.22% [at 18.6 µM] | fluorescence, % of fluorescein [9] 0.0104% [at 18.6 µM] | fluorescence, % of fluorescent control [10] 0.128% [at 18.6 µM] | activity change [11] -0.0013% [at 18.6 µM] | fluorescence, % of fluorescent control [12] 0.208% [at 18.6 µM] | fluorescence, % of Rose Bengal [13] -0.0388% [at 18.6 µM] | fluorescence, % of fluorescent control [14] -0.0841% [at 18.6 µM] | fluorescence, % of fluorescein control [15] 0.0107% [at 18.6 µM] | fluorescence, % of fluorescent control [16] 0.0066% [at 18.6 µM] | Potency [19] | Potency [17]

Nc1ccc(C(=O)Oc2ccccc2)c(O)c1
inactive: Potency [2] | Potency [3] | outcome [5] | outcome [6] | Potency [7] | outcome [8] | outcome [9] | Potency [10] | outcome [11] | outcome [12] | outcome [13] | outcome [14] | outcome [15] | Potency [19] | Potency [17]
active: Potency [1] 9.44 µM | Potency [18] 29.8 µM

CC(=O)CC/C=C(\C)CC/C=C(\C)CC/C=C(\C)CCC=C(C)C
inactive: Potency [1] | Potency [2] | Potency [3] | Potency [4] | Potency [18] | outcome [5] | outcome [6] | Potency [7] | outcome [8] | outcome [9] | Potency [10] | outcome [11] | outcome [12] | outcome [13] | outcome [14] | outcome [15] | outcome [16]
